Screening data: PubChem BioAssay, National Center for Advancing Translational Sciences (NCATS)
Shown are actives, neighbours in structure and some others; about 12% of the full set was active somewhere.
Pf growth 96h – P. falciparum growth inhibition at 96 hour, primary screen for plastid delayed-death inhibitors. AID 504834. P. falciparum luciferase reporter growth, 96 h. Potency, µM (doses to about 28.7 µM), without a hit: at the top dose activity change, negative = inhibition, hits mostly inhibitors. 320,000 compounds, 6.9% hits; further: on the % scale 0 is the no-effect control and ±100 the full control effect
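Compounds incubated with erythrocytes infected by luciferase-expressing P. falciparum (2% hematocrit, 0.05% parasitemia final) for 96 hours, 37 C in 5% CO2. Growth inhibition scored as decreased luciferase luminescence.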
Pf growth 48h – P. falciparum growth inhibition at 48 hours (one generation) | P. falciparum luciferase growth in erythrocytes, 48 h | Potency, µM (series often up to 28.7 µM), for the others: top-dose activity change, negative = inhibition, usual class: inhibitors | 310,000 compounds, 5.9% hits | AID 504832; further: on the % scale 0 is the no-effect control and ±100 the full control effect
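In quantitative HTS format, infected erythrocytes bearing luciferase-reporter parasites were treated for a single generation at 37 C. Luminescence after adding detection reagent served as the growth measure.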
NS1 inh – influenza NS1 inhibition; 270,000 compounds, 0.4% hits; AID 2326; Potency, µM (titrated, usually from 46.1 µM), for the others: at the highest dose activity, positive = more growth; calls by dose curve; further: actives are rising curves; nearly all actives have a fitted effect of over 50% in size
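A cell-based growth assay was used: compounds that relieve NS1-induced slow growth of budding yeast raise OD600. Assay medium was yeast nitrogen base with ammonium sulphate and -URA supplement, pH 6.0, with 2% galactose.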
SARS PLP yeast – SARS-CoV PLP inhibition in yeast | AID 485353 | S. cerevisiae expressing SARS-CoV PLpro, growth rescue | Potency, µM (highest dose often 32.9 µM), for inactives: top-dose activity, positive = growth rescue, actives largely listed as activators | 330,000 compounds, 0.19% hits; calls by dose curve; further: 0% is about no effect; nearly all actives have a fitted effect of over 55% in size
HCV inhibitor – inhibitors of hepatitis C virus infection; 340,000 compounds, 3.4% hits; Potency, µM (series often up to 41.8 µM), for the others: top-dose activity change, negative = inhibition, most hits filed as inhibitors; AID 651820; Huh7.5.1 HCVcc-Cre infection, luciferase reporter, 44 h; further: on the % scale 0 is the no-effect control and ±100 the full control effect
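Infectious HCV cell culture screen: compound-treated cells (1,000/well, pre-plated 4 h) are infected with HCVcc-Cre at roughly 0.5 moi and grown 44 h. Infection is quantified by luciferase signal after 15 min substrate incubation at room temperature.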
AMA1 RON2 block – disrupts binding of P. falciparum AMA1 to RON2 | AID 720542 | AlphaScreen AMA1-biotinylated RON2 peptide binding | 360,000 compounds, 0.2% hits | Potency, µM (series often up to 58.2 µM), inactives show at the highest dose activity change, negative = inhibition, usual class: inhibitors;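 further: 0% = vehicle wells and -100% = peptide control; nearly all actives have a fitted effect of over 45% in size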
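AMA1 (3D7) with his tag at 25 nM final met compounds first, then biotinylated RON2 peptide at 25 nM; detection used donor plus acceptor beads, 10 µg/mL apiece, read by AlphaScreen after 30 min at room temperature.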
* hit, by the source's call; ! = not confirmed by another sample; [ ] = dose if it differs, or a comment. Unless noted, the call rests on the fitted dose curve; in most records, active means well fitted curve in the direction sought with a large enough effect; inconclusive means small, poorly fitted or top-dose-only effect, or another doubt; inactive means no such curve, though single readings can be large; an effect the other way counts as inactive or inconclusive. Potency means the concentration at half of the fitted maximal effect.

`Cc1ccc(S(=O)(=O)N=Nc2c(O)[nH]c3ccccc23)cc1` gave Pf growth 96h 11.7µM*, Pf growth 48h 5.2%, NS1 inh -9.1%, SARS PLP yeast -5.4%, HCV inhibitor 4.0% and AMA1 RON2 block -5.3%.
Clc1ccc2c(c1)C(N1CCNCC1)Cc1ccccc1S2 (stereo unspecified) was read as Pf growth 96h 13.1µM*, Pf growth 48h 10.4µM*, NS1 inh 7.6%, SARS PLP yeast -21.2%, HCV inhibitor inconclusive and AMA1 RON2 block -5.7%.
`Cc1ccc(OCCN(C)C(=O)C2CCC(=O)N(CC3CCCCC3)C2)cc1` (stereo unspecified) gave Pf growth 96h inconclusive, Pf growth 48h inconclusive, NS1 inh -25.5%, SARS PLP yeast -2.8%, HCV inhibitor inconclusive and AMA1 RON2 block -0.7%.
Screening Cc1ccc(S(=O)(=O)N2[C@H](CC(=O)c3cccs3)OC[C@@H]2C)cc1 returned AMA1 RON2 block 1.5%.
`CC(C)(C)c1cnnn1-c1ccc(/C=N/Nc2ccc([N+](=O)[O-])cc2)cc1` gave Pf growth 96h -60.8%, Pf growth 48h 11.7µM*, NS1 inh -3.8%, SARS PLP yeast inconclusive, HCV inhibitor inconclusive and AMA1 RON2 block 11.6%.
For CCNCCC(=O)N1c2ccccc2Sc2ccc(C(F)(F)F)cc21 the results were Pf growth 96h inconclusive, Pf growth 48h -29.7%, NS1 inh 3.7%, SARS PLP yeast 3.1%, HCV inhibitor inconclusive and AMA1 RON2 block 0.1%.
`O=C(NCCc1ccc(Cl)cc1)Nc1ccc(Cl)cc1` gave Pf growth 96h -15.6%, Pf growth 48h -0.6%, NS1 inh -4.7%, SARS PLP yeast -2.0%, HCV inhibitor -2.1% and AMA1 RON2 block 14.1%.
`O=C(CCNC(=O)c1ccc(Br)cc1)NCC1COc2ccccc2O1` (stereo unspecified) gave Pf growth 96h 48.5%, Pf growth 48h inconclusive, NS1 inh -26.6%, SARS PLP yeast 7.3%, HCV inhibitor 15.0% and AMA1 RON2 block -7.4%.
`O=[N+]([O-])c1cc(C(F)(F)F)cc([N+](=O)[O-])c1NCCNC(=S)Nc1cccc(F)c1` gave Pf growth 96h inconclusive, Pf growth 48h -15.6%, NS1 inh -1.1%, SARS PLP yeast -1.2%, HCV inhibitor inconclusive and AMA1 RON2 block -3.7%.
For Cn1c(=O)oc2cc(S(=O)(=O)NCCC(=O)N3CCN(c4ccccc4)CC3)ccc21 the results were Pf growth 96h 13.1µM*, Pf growth 48h inconclusive, NS1 inh -1.7%, SARS PLP yeast -1.9%, HCV inhibitor 3.6% and AMA1 RON2 block 0.1%.
`Cc1ccccc1OCc1nc2ccccc2c(=O)n1/N=C/c1c[nH]c2ccccc12` gave Pf growth 96h inconclusive, Pf growth 48h -69.9%, NS1 inh 5.6%, SARS PLP yeast 9.9%, HCV inhibitor inconclusive and AMA1 RON2 block -22.7%.
For O=C1Nc2ccccc2C1(O)c1ccccc1 (stereo unspecified) the results were Pf growth 96h 0.104µM*, Pf growth 48h -1.0%, SARS PLP yeast -10.4%, HCV inhibitor 8.9% and AMA1 RON2 block 2.3%.
Screening COc1ccc(-n2c(N)c(-c3nc4ccccc4n3C)sc2=S)cc1 returned Pf growth 96h 28.4%, Pf growth 48h 0.928µM*, NS1 inh 3.2%, SARS PLP yeast -2.1%, HCV inhibitor -15.7% and AMA1 RON2 block 81.9%.
For C[n+]1c(-c2ccccc2)cc2c(=Cc3ccccc3)c3ccccc3n21 the results were HCV inhibitor inconclusive and AMA1 RON2 block 15.8µM*.
For CC1Cc2ccccc2N1C(=O)COC(=O)CCc1nc2ccccc2c(=O)[nH]1 (stereo unspecified) the results were Pf growth 96h 11.2%, Pf growth 48h -6.8%, NS1 inh -12.4%, SARS PLP yeast -0.3%, HCV inhibitor 7.0% and AMA1 RON2 block 10.3%.
For COc1ccc(N2CC(C(=O)Nc3ccccc3N3CCCC3)CC2=O)c(OC)c1 (stereo unspecified) the results were Pf growth 96h 6.0%, Pf growth 48h 15.5%, SARS PLP yeast -0.7%, HCV inhibitor 8.91µM* and AMA1 RON2 block -16.3%.
`CC(Sc1ccc(Cl)cc1)C(=O)NNC(=O)c1ccco1` (stereo unspecified) gave SARS PLP yeast -3.5%, HCV inhibitor inconclusive and AMA1 RON2 block 64.3%.
For CCCN1CCC(=O)N([C@H](CSc2ccccc2)Cc2ccccc2)CC1 the results were Pf growth 96h inconclusive, Pf growth 48h inconclusive, NS1 inh -2.7%, SARS PLP yeast -1.2%, HCV inhibitor -9.6% and AMA1 RON2 block -0.3%.
C[C@@H]1CN([C@H](C)CO)C(=O)Cc2cc(NC(=O)Cn3cnnn3)ccc2O[C@@H]1CN(C)Cc1ccc(Cl)c(Cl)c1 was read as SARS PLP yeast -5.0%, HCV inhibitor 27.3% and AMA1 RON2 block 2.1%.
COc1ccc(C2(c3ccc(OC)cc3)NC(=O)N(CC(=O)Nc3ccc(OC)c(OC)c3)C2=O)cc1 was read as Pf growth 96h inconclusive, Pf growth 48h 6.57µM*, NS1 inh 0.1%, SARS PLP yeast 0.6%, HCV inhibitor inconclusive and AMA1 RON2 block -24.0%.
NCCSC[C@H](N)C(=O)O was read as NS1 inh -2.8%.
Screening CC(C)(C)NC(=O)[C@@H]1CN(Cc2cccnc2)CCN1C[C@@H](O)C[C@@H](Cc1ccccc1)C(=O)N[C@H]1c2ccccc2C[C@H]1O returned HCV inhibitor -2.9% and AMA1 RON2 block -0.3%.
For Cc1nn(-c2ccccc2)c(N2CCCC2)c1/C=N/NC(=S)Nc1ccccc1F the results were Pf growth 96h inconclusive, Pf growth 48h 10.4µM*, NS1 inh 26.3%, SARS PLP yeast -2.3%, HCV inhibitor inconclusive and AMA1 RON2 block 76.6%.
For Cc1cc2c(cc1C)NC(c1c(C)n(C)n(-c3ccccc3)c1=O)C1=C(CC(C)(C)CC1=O)N2 (stereo unspecified) the results were Pf growth 96h 10.4µM*, Pf growth 48h inconclusive, NS1 inh -78.8%, SARS PLP yeast -4.5%, HCV inhibitor -18.9% and AMA1 RON2 block -5.4%.
`CCCC(=O)N1CCN(c2ccc(NC(=O)c3cc4ccccc4o3)cc2)CC1` gave Pf growth 96h 11.1%, Pf growth 48h inconclusive, NS1 inh -35.5%, SARS PLP yeast -1.7%, HCV inhibitor 10µM* and AMA1 RON2 block 9.5%.
`O=C1c2cccc3cc([N+](=O)[O-])cc(c23)C(=O)N1CCN1CCCC1` gave Pf growth 96h inconclusive, Pf growth 48h 9.28µM*, NS1 inh -5.5%, SARS PLP yeast -1.2%, HCV inhibitor 1.12µM* and AMA1 RON2 block 21.7%.
Screening O=S(=O)(Nc1nc2ccccc2nc1Nc1cccc(S(=O)(=O)N2CCCCC2)c1)c1ccccc1 returned Pf growth 96h 2.08µM*, Pf growth 48h 8.28µM*, NS1 inh -3.8%, SARS PLP yeast 7.1%, HCV inhibitor inconclusive and AMA1 RON2 block -0.2%.
